Bioassay records (PubChem)
The entries come from a sample that favours hits as a whole.
Cycloheximide cs: counter-screen hit for Shiga toxin inhibitors, cycloheximide | AID 2314 | cell reporter, cycloheximide protein synthesis inhibition counterscreen | max response, % | 300,000 compounds, 12% hits; in the data active = max response mostly above about 13%, no sharp cut-off; inactive = mostly below about 14%; note: read at 38.3 µM for the half of the compounds with a filed dose; 0% is about no effect
NS1 inh: blocks influenza NS1 protein function; AID 2326; Potency, µM (highest dose often 46.1 µM), without a hit: top-dose activity, positive = more growth; 270,000 compounds, 0.4% hits; calls by dose curve; note: potency is the fitted concentration of half-maximal effect; actives are rising curves; nearly all actives have a fitted effect of over 50% in size
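OD600 was taken as the measure of yeast growth restored by compound in an NS1-expressing S. cerevisiae strain. Cells had been washed out of glucose medium and diluted 1:100 into galactose -URA medium, pH 6.0.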
Shiga toxin inh: inhibitors of Shiga toxin in Vero cells. Vero cells, Shiga toxin protein synthesis inhibition reporter. inhibition, % at 38.7 µM. 290,000 compounds, 9.2% hits. AID 2315; in the data active = inhibition mostly above about 28%, no sharp cut-off; inactive = mostly below about 43%; note: 0% is about no effect
AmpC inh detg: AmpC beta-lactamase inhibition with detergent present; AmpC hydrolysis of nitrocefin, absorbance 480 nm, 0.01% Triton; P00811; AID 485294; 370,000 compounds, 0.041% hits; Potency, µM (series often up to 114 µM), inactives show at the top dose activity change, negative = inhibition, usual class: inhibitors;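 note: potency is the fitted concentration of half-maximal effect; 0% = no-compound wells and -100% = no-enzyme wells; nearly all actives have a fitted effect of over 25% in size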
Target sequence (P00811 whole entry, looked up): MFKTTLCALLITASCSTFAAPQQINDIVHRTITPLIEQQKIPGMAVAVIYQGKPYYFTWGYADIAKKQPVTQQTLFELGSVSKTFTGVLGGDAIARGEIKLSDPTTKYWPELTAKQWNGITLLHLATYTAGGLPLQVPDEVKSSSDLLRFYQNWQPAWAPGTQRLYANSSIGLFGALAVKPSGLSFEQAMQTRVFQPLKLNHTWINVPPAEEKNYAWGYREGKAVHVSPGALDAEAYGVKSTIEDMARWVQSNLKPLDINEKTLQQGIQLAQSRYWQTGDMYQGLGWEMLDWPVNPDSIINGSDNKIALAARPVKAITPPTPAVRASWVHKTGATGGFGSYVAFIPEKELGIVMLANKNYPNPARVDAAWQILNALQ
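20 mM phosphate pH 7.0 + 0.01% (detergent screen) or 0.0001% Triton X-100; 5.3 nM AmpC reagent; cpd preinc 15 min RT; nitrocefin (800 uM stock) to start; A480 q20 s × 4 min; Activity was normalised to no-enzyme and no-compound control wells.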
AmpC no deterg: inhibitors of E. coli AmpC beta-lactamase without detergent; P00811; AmpC nitrocefin hydrolysis, absorbance 480 nm, 0.0001% Triton; Potency, µM (highest dose often 57.1 µM), inactives show top-dose activity change, negative = inhibition, hits mostly inhibitors; 330,000 compounds, 0.52% hits; AID 485341;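 note: potency is the fitted concentration of half-maximal effect; plate controls were no compound for no effect and no enzyme for full effect; nearly all actives have a fitted effect of over 20% in size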
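AmpC (5.3 nM in the dispensed reagent) in 20 mM phosphate pH 7.0 with 0.01% (detergent screen) or 0.0001% Triton X-100 was preincubated with compounds for 15 min at room temperature. Nitrocefin was then added from an 800 uM solution, and hydrolysis was followed at 480 nm.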
Numbers without * were called inactive. Unless noted, calls come from the whole dose curve; as a rule, active = well fitted curve in the direction sought with a large enough effect; inconclusive = small, poorly fitted or top-dose-only effect, or another doubt; inactive = no such curve, though single readings can be large; an effect the other way counts as inactive or inconclusive.

What do the screens show for `N#Cc1nc(-c2cccs2)oc1N1CCN(Cc2ccccc2)CC1`?
Cycloheximide cs: 16*; NS1 inh: -20%; Shiga toxin inh: 22; AmpC inh detg: inconclusive; AmpC no deterg: -3%

How did CCOc1ccc(C(=O)Nc2cccc(OCc3cc(=O)n4cc(C)sc4n3)c2)cc1 do in these assays?
AmpC inh detg: 7%

What do the screens show for `O=C(Nc1ccc(Cl)c(S(=O)(=O)N2CCCCC2)c1)c1ccco1`?
AmpC inh detg: 2%; AmpC no deterg: -31%

Results for Cc1sc2nc3ccc(NCc4ccco4)nn3c(=O)c2c1C ?
Cycloheximide cs: 5; NS1 inh: -32%; Shiga toxin inh: -9; AmpC inh detg: 0%; AmpC no deterg: -34%

Results for COC(=O)c1ccc(-n2c(/C=C/c3cc(OC)c(OC)c(OC)c3)nc3cc(Cl)ccc3c2=O)cc1 ?
AmpC inh detg: 3%

How did CCOC(=O)c1cc(C(=O)OCC)c2ccccn2c1=O do in these assays?
Cycloheximide cs: -1; NS1 inh: -2%; Shiga toxin inh: -9; AmpC inh detg: inconclusive; AmpC no deterg: -6%

How did Cc1ccc(NC(=S)NCCc2ccccc2)c(C)c1 do in these assays?
Cycloheximide cs: 17*; NS1 inh: -22%; Shiga toxin inh: 40; AmpC inh detg: 2%; AmpC no deterg: -24%

Results for CCOc1ccccc1OCC(=O)OCc1csc(CC(=O)Nc2ccccc2C)n1 ?
AmpC inh detg: 0%; AmpC no deterg: 7%

Results for CCSc1ncc(/C=N/Nc2ccccc2)n1C ?
Cycloheximide cs: 29*; NS1 inh: -9%; Shiga toxin inh: 55*; AmpC inh detg: 4%; AmpC no deterg: 1%

What do the screens show for `CC(=O)O[C@H]1[C@H](C)OC=C[C@@H]1OC(C)=O`?
Cycloheximide cs: -1; NS1 inh: 12%; Shiga toxin inh: -14; AmpC inh detg: inconclusive; AmpC no deterg: -2%

How did COC(=O)c1ccc(COC(=O)c2ccccn2)cc1 do in these assays?
Cycloheximide cs: 38*; NS1 inh: -6%; Shiga toxin inh: 86*; AmpC inh detg: -2%; AmpC no deterg: -18%

Results for CCS(=O)(=O)N1CCc2nc(-c3ccccc3)sc2C1 ?
Cycloheximide cs: 48*; NS1 inh: -1%; Shiga toxin inh: 72*; AmpC inh detg: 0%; AmpC no deterg: 21%

How did CCOc1ccc2nc(SCC(=O)NCc3ccccc3)[nH]c2c1 do in these assays?
Cycloheximide cs: -3; NS1 inh: 11%; AmpC inh detg: inconclusive; AmpC no deterg: -33%

Results for Cc1cc(-c2nnc(CCC(=O)NCc3ccc(OC(F)(F)F)cc3)o2)no1 ?
Cycloheximide cs: 16*; NS1 inh: 11%; Shiga toxin inh: 29; AmpC inh detg: 1%; AmpC no deterg: 44%

How did O=C(Cc1ccccc1)N/N=C/c1ccc2c(c1)OCO2 do in these assays?
Cycloheximide cs: 34*; Shiga toxin inh: 72*; AmpC inh detg: 1%; AmpC no deterg: -12%

What do the screens show for `Cc1ccc(NC(=O)CSc2nc(O)cc(=O)n2-c2ccc(C)cc2)cc1`?
Cycloheximide cs: 8; NS1 inh: 18%; Shiga toxin inh: 24; AmpC inh detg: 11%; AmpC no deterg: 13µM*

How did CCOC(=O)C1CCN(C(c2cccc(OC)c2)c2sc3nc(C)nn3c2O)CC1 (stereo unspecified) do in these assays?
Cycloheximide cs: -2; NS1 inh: -20%; Shiga toxin inh: -3; AmpC inh detg: inconclusive; AmpC no deterg: 10µM*

How did COc1ccc(/C=N/NC(=O)c2cnccn2)c(OC)c1OC do in these assays?
Cycloheximide cs: 20; NS1 inh: 5%; Shiga toxin inh: 16; AmpC inh detg: -15%; AmpC no deterg: -3%

Results for C=CCNC(=O)N1CCC(n2nccc2NC(=O)CCCc2ccccc2)CC1 ?
Cycloheximide cs: 1; NS1 inh: 19%; Shiga toxin inh: -7; AmpC inh detg: -10%; AmpC no deterg: 7%

What do the screens show for `Cc1ccc(C2=NS(=O)(=O)N(C)C(C(=O)Nc3ccc(F)cc3F)=C2)cc1`?
Cycloheximide cs: 10; NS1 inh: 6%; Shiga toxin inh: 16*; AmpC inh detg: inconclusive; AmpC no deterg: -35%

Results for CCOC(=O)c1oc2nc3c(cc2c1N)COC(C)(C)C3 ?
Cycloheximide cs: 20*; NS1 inh: 3%; Shiga toxin inh: 82*; AmpC inh detg: -10%; AmpC no deterg: -4%

Results for Nc1cc(Cl)ccc1C(=O)OCC(=O)N1CCOCC1 ?
Cycloheximide cs: 21*; NS1 inh: -4%; Shiga toxin inh: 25; AmpC inh detg: 4%; AmpC no deterg: -8%
